The results in this text go back to PubChem BioAssay (NCI).

Holding throughout (experiment): NCI-60 one-dose screen, 48 h (100 = growth as untreated, 0 = no growth, -100 = all killed)
In test [1] the test system is RPMI-8226 leukemia. Conditions: 10 µM unless noted.
For test [2], the system named is OVCAR-8 ovarian. Conditions: 10 µM unless noted.
Test [3] concerns OVCAR-5 ovarian. To be noted: 10 µM unless noted.
In test [4] the test system is OVCAR-4 ovarian. To be noted: 10 µM unless noted.
The subject of test [5] is SK-OV-3 ovarian. Conditions: 10 µM unless noted.
In test [6] the test system is IGROV1 ovarian. Conditions: 10 µM unless noted.
The subject of test [7] is OVCAR-3 ovarian. Conditions: 10 µM unless noted.
The subject of test [8] is HS 578T breast. To be noted: 10 µM unless noted.
In test [9] the test system is NCI/ADR-RES ovarian. To be noted: 10 µM unless noted.
Test [10] relates to T-47D breast. Conditions: 10 µM unless noted.
Test [11] deals with BT-549 breast. To be noted: 10 µM unless noted.
The test system of test [12] is MDA-MB-435 melanoma. Conditions: 10 µM unless noted.
For test [13], the system named is SW-620 colon. To be noted: 10 µM unless noted.
Test [14] concerns MCF7 breast. To be noted: 10 µM.
Test [15] concerns HCT-116 colon. Conditions: 10 µM unless noted.
In test [16] the test system is KM12 colon. To be noted: 10 µM unless noted.
Test [17] relates to HCC-2998 colon. To be noted: 10 µM unless noted.

This is part of a sample that, as a whole, favours compounds with a hit. Of some 83,000 tested, about 20% had one in any assay.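 How to read the values: 0–100, growth inhibition (40 = 60% inhibited); 0, no net growth; -100 to 0, cell death (-40 = 40% of starting cells died; -100 = all dead).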 Values without a mark were called inactive. Active and inactive are the calls of the source. How the source made its calls: active means growth percent below 10; inactive means the rest.

For `CCCCCCC(O)(c1ccc(F)cc1)C(CN1CCOCC1)c1ccccc1` (stereo unspecified), the growth in test [1] is 16.9%; in test [2], 33.5%; in test [3] it was 69.8%; in test [4] it was 31.7%; in test [5], 76.7%; in test [6], 44%. Also, the growth in test [7] was 2.28% (active); in test [8], 51.6%; in test [9], 17.2%; in test [10], 14.3%; in test [11] it was 61.9%; in test [12], 35.8%. The growth in test [13] was 26.3%; in [14] it was 20.4%; in test [15] it was 18.5%; in [16] it was 29%.
With `Cc1cc(OC(=O)c2ccc([N+](=O)[O-])cc2)nc2[nH]c(=O)sc12`, the growth is 99.8% in test [1]; 102% in test [2]; 105% in [3]; 98.7% in test [4]; 115% in [5]; 96.9% in test [6]. Moreover, the growth in [7] is 108%; in [8] it was 95.7%; in test [9], 104%; in [10], 99.7%; in [11], 111%; in [12], 108%. In addition, the growth in [13] is 104%; in test [14], 90.2%; in [15], 105%; in test [17], 104%; in [16], 102%.
In the case of `CN1CCN(Cc2ccc(C(=O)Nc3cncc(C#Cc4cnc(N)c5ccccc45)c3)cc2C(F)(F)F)CC1`, the growth in [1] was -41.4% (active); in [2], -17.8% (active); in test [3], -44% (active); in test [4], -44.5% (active); in [5] it was 35.2%; in [6], -47.4% (active). Besides, the growth is -74.1% (active) in test [7]; -35.4% (active) in [8]; -25.4% (active) in [9]; -10.5% (active) in [10]; 72% in [11]; -89.2% (active) in test [12]. In addition, the growth in test [13] is -66.3% (active); in test [14], -68.3% (active); in test [15] it was -84.5% (active); in test [17], -52.6% (active); in test [16], -70.4% (active).
As to `O=C(CCN1C(=O)c2ccccc2C1=O)Nc1ccc(Cl)cc1`, the growth in [1] was 8.45% (active); in test [2] it was 48.8%; in test [3], 104%; in test [4], 91.2%; in test [5], 97.9%; in test [6], 77.8%. The growth in test [7] was 78.3%; in test [8], 39.1%; in [9], 74.1%; in test [10], 60.1%; in test [12], 68.9%; in test [13], 103%. Also, the growth in [14] is 72.4%; in test [15], 61.4%; in test [17] it was 75.2%; in test [16], 75%.
Take `COc1cc(/C=C/C(=O)c2c(C)nc3ccccc3c2/C=C/c2ccccc2)cc(OC)c1OC`: the growth is -27.3% (active) in [1]; 11.6% in test [2]; 7.55% (active) in test [3]; 40.8% in test [4]; 59.3% in [5]; 2.87% (active) in test [6]. Besides, the growth in test [7] is -35.9% (active); in [8] it was 24.7%; in test [9] it was 8.09% (active); in test [10] it was 13.3%; in test [11], 6.8% (active); in [12], 3.78% (active). For the same compound, the growth in test [13] is 0.233% (active); in [14], 13.7%; in test [15] it was -81.8% (active); in test [16], -5.07% (active).
On to `CC(=O)SC1CC(=O)C=C2CCC3C4CCC(=O)OC4(C)CCC3C21C` (stereo unspecified), for which the growth is 103% in [1]; 98.9% in test [2]; 99.7% in test [3]; 122% in test [4]; 113% in test [5]; 147% in [6]. The growth was 106% in test [7]; 114% in test [8]; 110% in test [9]; 122% in test [10]; 92.4% in test [11]; 103% in test [13]. The growth in test [14] was 97%; in test [15], 102%; in test [17], 99.3%; in [16], 104%.
For the compound `Cc1nc(Nc2ccccn2)sc1C(=O)/C=C/c1ccc(Cl)cc1`, the growth in [1] is 12%; in [2], 10.1%; in test [3], 38.7%; in test [4], 54%; in test [5], 26.9%; in test [6] it was 13.9%. The growth is -23.2% (active) in [7]; 18.5% in test [8]; 3.2% (active) in [9]; 58.1% in test [10]; -28.8% (active) in [12]; 25.2% in test [13]. For the same compound, the growth was 17.6% in test [14], 14.3% in [15], 21.6% in [17] and 8.26% (active) in test [16].
Consider `NCCNc1nc2ccc(F)cc2c2c(=O)c3cc(F)ccc3sc12`, for which the growth in test [1] is 7.67% (active); in [2], 29.9%; in test [3], 81.2%; in test [4], 37.2%; in test [5] it was 77.6%; in test [6], 22.9%. The growth in [7] is 38.1%; in test [8] it was 59.5%; in test [9], 61.7%; in [10], 33.7%; in test [12], 13.4%; in test [13] it was -73.5% (active). In addition, the growth is -15.2% (active) in [14], -87.1% (active) in test [15], 14.8% in test [17] and 17.8% in test [16].
With `O=C(Nc1ccc(C23CC4CC(CC(c5ccccc5)(C4)C2)C3)cc1)c1cccs1`, the growth in [1] was 41.1%; in test [2] it was 57.5%; in [3] it was 100%; in test [4], 58%; in [5] it was 99.3%; in test [6] it was 92.8%. For the same compound, the growth was 71.1% in test [7]; 92.7% in [8]; 58% in test [9]; 49.2% in test [10]; 44.9% in test [12]; 82% in [13]. Also, the growth in [14] is 67.3%; in test [15], 60.4%; in test [17] it was 74.8%; in [16], 64.8%.
